Reference: the supplement of paper PMC6288085
Counter-ions that a name gives are not always drawn. ± gives the uncertainty stated by the source.

Each molecule was assayed on Caenorhabditis elegans N2 (assay: food intake (mean delta OD600 / animal over 72 h) with 50 uM loxapine co-treatment (OD600 units per animal); higher = more food eaten (less suppression of loxapine-induced hyperphagia)). Conditions: first compound 33 µM, loxapine concentration 50 µM.
Description: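 C. elegans N2 adults (FUDR-sterilised, day 1) in 96-well plates fed gamma-irradiated bacteria. Each library drug (MedChemExpress FDA-approved library) at 33 uM was combined with loxapine at 50 uM. Food intake was measured as bacterial clearance: the change in OD600 from day 1 to 72 h, normalised per animal (mean over 14-21 wells of about 10-12 worms). Drugs flagged for bacterial lysis or sickness were excluded by the authors.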

Row | Structure (SMILES) | food intake
1 | OCCN1C[C@H](O)[C@@H](O)[C@H](O)[C@H]1CO [miglitol] + CN1CCN(C2=Nc3ccccc3Oc3ccc(Cl)cc32)CC1 [loxapine] | 0.0214 ± 0.005
2 | CC(=O)NCCCS(=O)(=O)O [Acamprosate (calcium)] + CN1CCN(C2=Nc3ccccc3Oc3ccc(Cl)cc32)CC1 [loxapine] | 0.023 ± 0.0036
3 | Cc1cccc(-c2nn3c(c2-c2ccnc4ccc(C(N)=O)cc24)CCC3)n1 + CN1CCN(C2=Nc3ccccc3Oc3ccc(Cl)cc32)CC1 [loxapine] | 0.0252 ± 0.0052
4 | CC(C)[C@H](N)C(=O)OCCOCn1cnc2c(=O)nc(N)[nH]c21 [valacyclovir (hydrochloride)] + CN1CCN(C2=Nc3ccccc3Oc3ccc(Cl)cc32)CC1 [loxapine] | 0.0213 ± 0.0096
5 | CC[C@H]1OC(=O)[C@H](C)[C@@H](O[C@H]2C[C@@](C)(OC)[C@@H](O)[C@H](C)O2)[C@H](C)[C@@H](O[C@@H]2O[C@H](C)C[C@H](N(C)C)[C@H]2O)[C@](C)(O)C[C@@H](C)[C@@H]2N[C@@H](COCCOC)O[C@H]([C@H]2C)[C@]1(C)O [dirithromycin] + CN1CCN(C2=Nc3ccccc3Oc3ccc(Cl)cc32)CC1 [loxapine] | 0.0208 ± 0.0079
6 | S=c1nc[nH]c2nc[nH]c12 [6-Mercaptopurine] + CN1CCN(C2=Nc3ccccc3Oc3ccc(Cl)cc32)CC1 [loxapine] | 0.0218 ± 0.0028
7 | CNC(=O)[C@H](Cc1c[nH]c2ccccc12)NC(=O)[C@@H](CC(=O)NO)CC(C)C + CN1CCN(C2=Nc3ccccc3Oc3ccc(Cl)cc32)CC1 [loxapine] | 0.0195 ± 0.0054
8 | Nc1nc(/C(=C/CC(=O)O)C(=O)N[C@@H]2C(=O)N3C(C(=O)O)=CCS[C@H]23)cs1 [ceftibuten (dihydrate)] + CN1CCN(C2=Nc3ccccc3Oc3ccc(Cl)cc32)CC1 [loxapine] | 0.0192 ± 0.0055
9 | CC[C@H]1OC(=O)C[C@@H](O)[C@H](C)[C@@H](O[C@@H]2O[C@H](C)[C@@H](O[C@H]3C[C@@](C)(O)[C@@H](O)[C@H](C)O3)[C@H](N(C)C)[C@H]2O)[C@@H](CC=O)C[C@@H](C)C(=O)/C=C/C(C)=C/[C@@H]1CO[C@@H]1O[C@H](C)[C@@H](O)[C@@H](OC)[C@H]1OC [Tylosin (tartrate)] + CN1CCN(C2=Nc3ccccc3Oc3ccc(Cl)cc32)CC1 [loxapine] | 0.021 ± 0.0039
10 | O=C1NC(=O)C(c2ccccc2)(c2ccccc2)N1 [phenytoin] + CN1CCN(C2=Nc3ccccc3Oc3ccc(Cl)cc32)CC1 [loxapine] | 0.0218 ± 0.0037
11 | O=C1N=C(O)NC1(c1ccccc1)c1ccccc1 [phenytoin (sodium)] + CN1CCN(C2=Nc3ccccc3Oc3ccc(Cl)cc32)CC1 [loxapine] | 0.0233 ± 0.0031
12 | CCOc1ccccc1OCCN[C@H](C)Cc1ccc(OC)c(S(N)(=O)=O)c1 [tamsulosin] + CN1CCN(C2=Nc3ccccc3Oc3ccc(Cl)cc32)CC1 [loxapine] | 0.022 ± 0.0032
13 | N[C@@H]1CCCCN(c2c(F)cc3c(=O)c(C(=O)O)cn(C4CC4)c3c2Cl)C1 [besifloxacin (hydrochloride)] + CN1CCN(C2=Nc3ccccc3Oc3ccc(Cl)cc32)CC1 [loxapine] | 0.0227 ± 0.0056
14 | CCCCNc1ccc(C(=O)OCCN(C)C)cc1 [tetracaine (hydrochloride)] + CN1CCN(C2=Nc3ccccc3Oc3ccc(Cl)cc32)CC1 [loxapine] | 0.0236 ± 0.0037
15 | CC(=O)Nc1ncc([N+](=O)[O-])s1 [nithiamide] + CN1CCN(C2=Nc3ccccc3Oc3ccc(Cl)cc32)CC1 [loxapine] | 0.0244 ± 0.0027
16 | C[N+]1(C)CCC(=C(c2ccccc2)c2ccccc2)CC1 [diphenmanil (methylsulfate)] + CN1CCN(C2=Nc3ccccc3Oc3ccc(Cl)cc32)CC1 [loxapine] | 0.0235 ± 0.0021
17 | S=C=Nc1ccc(N=C=S)cc1 [p-Phenylene diisothiocyanate] + CN1CCN(C2=Nc3ccccc3Oc3ccc(Cl)cc32)CC1 [loxapine] | 0.0229 ± 0.0028
18 | CC(C)(Oc1ccc(CCNC(=O)c2ccc(Cl)cc2)cc1)C(=O)O [bezafibrate] + CN1CCN(C2=Nc3ccccc3Oc3ccc(Cl)cc32)CC1 [loxapine] | 0.0212 ± 0.0034
19 | CCOCC(O)COc1ccc(NC(=O)CC[S+](C)C)cc1 (stereo not given) [Suplatast (tosilate)] + CN1CCN(C2=Nc3ccccc3Oc3ccc(Cl)cc32)CC1 [loxapine] | 0.0232 ± 0.0036
20 | CS(=O)(=O)c1ccc([C@@H](O)[C@@H](CO)NC(=O)C(Cl)Cl)cc1 [thiamphenicol] + CN1CCN(C2=Nc3ccccc3Oc3ccc(Cl)cc32)CC1 [loxapine] | 0.0228 ± 0.0025
21 | CCOC(=O)/C=C(C)/C=C/C=C(C)/C=C/c1c(C)cc(OC)c(C)c1C [etretinate] + CN1CCN(C2=Nc3ccccc3Oc3ccc(Cl)cc32)CC1 [loxapine] | 0.0213 ± 0.0039
22 | CC[C@@H]([C@H](C)O)n1ncn(-c2ccc(N3CCN(c4ccc(OC[C@@H]5CO[C@@](Cn6cncn6)(c6ccc(F)cc6F)C5)cc4)CC3)cc2)c1=O [Posaconazole] + CN1CCN(C2=Nc3ccccc3Oc3ccc(Cl)cc32)CC1 [loxapine] | 0.023 ± 0.0056
23 | Cn1c(=O)c2nc[nH]c2n(C)c1=O [theophylline] + CN1CCN(C2=Nc3ccccc3Oc3ccc(Cl)cc32)CC1 [loxapine] | 0.00971 ± 0.011
24 | CC1(C)O[C@@H]2C[C@H]3[C@@H]4CCC5=CC(=O)C=C[C@]5(C)[C@@]4(F)[C@@H](O)C[C@]3(C)[C@]2(C(=O)CO)O1 [triamcinolone (acetonide)] + CN1CCN(C2=Nc3ccccc3Oc3ccc(Cl)cc32)CC1 [loxapine] | 0.0224 ± 0.0033
25 | NS(=O)(=O)c1ccc(C(=O)O)cc1 [carzenide] + CN1CCN(C2=Nc3ccccc3Oc3ccc(Cl)cc32)CC1 [loxapine] | 0.0251 ± 0.0067
